Assay outcomes from PubChem BioAssay.
HP1b binding inh: HP1-beta chromodomain-methylated histone interaction inhibition; hit rate 0.56% among 390,000; AID 540317; Potency, µM (doses to about 114 µM), inactives show at the highest dose activity change, negative = inhibition, hits mostly inhibitors; AlphaScreen HP1-beta / biotin-H3K9me3 peptide binding; P83916; note: nearly all actives have a fitted effect of over 70% in size
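AlphaScreen: HP1-beta (50 nM) preformed 30 min with biotin-H3(1-18)K9me3 peptide (50 nM) in PBS pH 7.4, 0.01% Tween-20. Compound added for 30 min at RT, then streptavidin donor/nickel chelate acceptor beads (10 ug/mL) for 30 min.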
G9a inh: blocks human histone lysine methyltransferase G9a | hit rate 8.8% among 350,000 | G9a H3K9 monomethylation, AlphaScreen, 2 h | Q96KQ7 | Potency, µM (series often up to 102 µM), without a hit: at the highest dose activity, negative = inhibition, hits mostly inhibitors | AID 504332; note: % is set by controls: 0 for no effect and ±100 for the full control effect; nearly all actives have a fitted effect of over 75% in size
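Signal arises when biotinylated H3K9 peptide, once monomethylated, bridges streptavidin donor and antibody-captured acceptor beads. Enzyme at 20 nM was preincubated 15 min with test compounds; peptide 500 nM and SAM 20 uM then reacted for 2 h.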
Sfp PPTase inh: Sfp phosphopantetheinyl transferase inhibition | Q9F4F7 | Biochemical Sfp PPTase activity, qHTS | Potency, µM, for the others: largest response in the series, negative = inhibition, most hits filed as inhibitors | hit rate 3.5% among 310,000 | AID 1490;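 note: the enzyme is Sfp with the accession as filed and its product quenches rhodamine fluorescence; 0% = enzyme reaction without inhibitor and -100% = no enzyme wells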
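After 15 min at room temperature with compound, 15 nM Sfp received 5 uM rhodamine-CoA plus 12.5 uM BHQ-2-ybbR (50 mM Hepes pH 7.6, 10 mM MgCl2). Rate came from the fluorescence difference over 30 min, ex 525/em 598 nm.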
JMJD2A Tudor: inhibitors of human JMJD2A Tudor domain; AID 504339; hit rate 4.4% among 390,000; Potency, µM (series often up to 114 µM), for inactives: at the highest dose activity change, negative = inhibition, hits mostly inhibitors; AlphaScreen JMJD2A-Tudor / H3K4me3 peptide binding; note: % is set by controls: 0 for no effect and ±100 for the full control effect; nearly all actives have a fitted effect of over 50% in size
PLK1 PBD block: PLK1 (human) polo-box domain binding inhibition; Plk1 PBD binding of FITC phosphopeptide, fluorescence polarization; Potency, µM, for inactives: max response, negative = inhibition, hits mostly inhibitors; hit rate 2.8% among 360,000; note: series mostly up to about 57 µM; % is set by controls: 0 for no effect and ±100 for the full control effect; nearly all actives have a fitted effect of over 65% in size
Target sequence (P53350 whole entry, looked up, the tested form may be a part): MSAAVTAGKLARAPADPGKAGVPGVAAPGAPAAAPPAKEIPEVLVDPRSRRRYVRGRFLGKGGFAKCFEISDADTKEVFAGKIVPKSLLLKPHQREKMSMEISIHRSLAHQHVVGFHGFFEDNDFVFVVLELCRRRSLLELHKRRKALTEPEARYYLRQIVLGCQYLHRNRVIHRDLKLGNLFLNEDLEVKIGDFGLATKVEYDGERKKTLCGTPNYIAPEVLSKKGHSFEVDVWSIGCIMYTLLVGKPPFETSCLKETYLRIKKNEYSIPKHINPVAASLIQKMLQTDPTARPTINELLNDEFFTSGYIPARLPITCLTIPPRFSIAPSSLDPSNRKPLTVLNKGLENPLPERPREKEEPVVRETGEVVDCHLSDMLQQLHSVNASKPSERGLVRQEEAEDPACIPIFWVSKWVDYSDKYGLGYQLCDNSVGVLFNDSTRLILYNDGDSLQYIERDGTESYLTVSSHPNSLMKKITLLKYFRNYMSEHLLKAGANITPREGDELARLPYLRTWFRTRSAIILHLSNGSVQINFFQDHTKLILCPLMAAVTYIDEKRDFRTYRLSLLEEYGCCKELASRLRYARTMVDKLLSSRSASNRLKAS
BAZ2B inh: inhibitors of human BAZ2B bromodomain | Q9UIF8 | AlphaScreen BAZ2B-H3K14Ac peptide displacement | Potency, µM (highest dose often 114 µM), without a hit: at the top dose activity change, negative = inhibition, hits mostly inhibitors | hit rate 4.4% among 360,000; note: % is set by controls: 0 for no effect and ±100 for the full control effect; nearly all actives have a fitted effect of over 60% in size
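Multi-concentration screen (max 110 uM) measuring displacement of acetylated histone H3 peptide from BAZ2B by AlphaScreen, using 50 nM protein, 50 nM peptide and 10 ug/mL streptavidin donor plus Ni-chelate acceptor beads.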
* marks the source's active call; other numbers are inactive results; ? = inconclusive; · = not tested or not shown; ! = not confirmed by another sample; [ ] = dose if it differs, or a comment. Compounds with a hit are over-represented: about 12% of the library has one in this group of screens. Calls come from the whole dose curve; as a rule, active = well fitted curve in the direction sought with a large enough effect; inconclusive = small, poorly fitted or top-dose-only effect, or another doubt; inactive = no such curve, though single readings can be large; an effect the other way counts as inactive or inconclusive. Potency is the fitted concentration of half-maximal effect.

SMILES	HP1b binding inh	G9a inh	Sfp PPTase inh	JMJD2A Tudor	PLK1 PBD block	BAZ2B inh
COc1cccc2oc3cc(C#Cc4ccccn4)ccc3c(=O)c12	68%	·	40µM*	22µM*	-11%	40µM*
CN(C)CCCN(C(=O)COc1ccc(Cl)cc1)c1nc2ccc(F)cc2s1	40%	56µM*	-23%	-9%	-9%	16%
CC(=O)c1cccc(NC(=O)C2(C)Cc3c(-c4ccccc4)ccnc3O2)c1 (stereo not given)	·	·	·	·	0%	·
Cc1sc2ncnc(N3CCC(C(=O)Nc4ccc(S(N)(=O)=O)cc4)CC3)c2c1C	11%	?	·	-25%	-9%	-5%
COc1ccc(CC(=O)Nc2ccc3nc(C)sc3c2)cc1OC	36%	20µM*	-8%	-6%	-2%	-4%
O=C(CC(Nc1cccc(Cl)c1Cl)C(=O)OCC(=O)c1cccs1)c1ccccc1 (stereo not given)	31%	14%[59 µM]	56µM*	-9%	-3%	7%
CCOC(=O)N1CCC(Nc2cccc(SC)c2)CC1	-12%	?	56µM*	?	-6%	?
CCCC(C)C(=O)Nc1ncc(S(=O)(=O)c2ccc([N+](=O)[O-])cc2)s1 (stereo not given)	8%	-6%	8%	-20%	-10%	-29%
CC(=O)c1cccc(NC(=O)c2onc(C)c2Cl)c1	37%	-24%	26%	-4%	-4%	-15%
O=C(Nc1cc(C(F)(F)F)ccc1N1CCCCC1)c1ccc(Br)o1	5%	0%	4%	8%	-3%	?
O=c1nc2n(c3sc4c(c13)CCCC4)C(CBr)CS2 (stereo not given)	23%	50µM*	-10%	-14%	-29%	-2%
Cc1cc(C)n2cc(CSc3nnnn3-c3ccc(Cl)cc3)nc2n1	22%	40µM*	?	-20%	-18%	2%
CON(C)S(=O)(=O)c1cccc(C(=O)Nc2cccc(S(=O)(=O)NC3=NCCCCC3)c2)c1	33%	·	·	-13%	3%	·
COCCC(=O)N1CCC(Oc2ccc(C(=O)N(C)C3CCCCC3)cc2)CC1	13%	-2%[0.501 µM]	15%	-8%	-7%	3%
CCn1c(SCC(=O)N/N=C(\C)c2ccncc2)nnc1-c1ccc(C)cc1	28%	50µM*	13%	-17%	-15%	-1%
COc1ccccc1-c1cc2nc(C)c(CCC(=O)NCc3ccco3)c(C)n2n1	13%	50µM*	10%	?	-17%	-9%
Cc1c(CC(=O)NCCCC(=O)O)c(=O)oc2cc3c(cc12)CCC(C)(C)O3	7%	-7%	6%	?	27µM*	0%
CCCCCOc1ccc(C(=O)CCN2CCOCC2)cc1	45%	45µM*	-6%	-1%	30µM*	2%
